Among all 39,000 compounds or so, about 3,300 (8.5%) were called active. This excerpt belongs to a sample that is enriched for actives.

For the assay, the system named is HepG2. Put plainly: cytotoxicity call (relative viability < 0.9). The following applies: 10 µM.
As to `C[C@@H]1CN([C@H](C)CO)C(=O)CCCn2cc(nn2)CO[C@@H]1CN(C)C(=O)Nc1ccc2c(c1)OCCO2`, the cytotoxicity call is “inactive”. The entry for `C[C@@H]1CN([C@@H](C)CO)C(=O)c2cccc(NC(=O)Nc3cccc4ccccc34)c2O[C@H]1CN(C)S(=O)(=O)c1cccs1` is “inactive”; for `C[C@@H]1CN([C@@H](C)CO)C(=O)Cc2cc(NS(=O)(=O)c3ccccc3)ccc2O[C@H]1CN(C)Cc1ccc(Oc2ccccc2)cc1` it is “inactive”; for `Cn1cnc(S(=O)(=O)N2C[C@@H](O)COC[C@H]3O[C@H](CC(=O)NCc4cc(F)cc(F)c4)CC[C@@H]32)c1` it is “inactive”. The entry for `COCCOC(=O)N1C(=O)[C@@]2(c3cc(C#CCC(C(=O)OC)C(=O)OC)ccc31)[C@H](C(=O)N1CCCCCCC1)[C@H]1C(=O)O[C@H](c3ccccc3)[C@H](c3ccccc3)N1[C@@H]2c1ccc(OCCO)cc1` is “inactive”. In the case of `C[C@@H]1CCCCO[C@H](CN(C)C(=O)Nc2cccc3ccccc23)[C@@H](C)CN([C@H](C)CO)C(=O)c2cc(NS(=O)(=O)c3ccc(F)cc3)ccc2O1`, the cytotoxicity call is “active”. The entry for `Cn1c(=O)[nH]c(=O)c2[nH]cnc21` is “inactive”. With `COc1ccc(NC(=O)Nc2ccc3c(c2)C(=O)N([C@@H](C)CO)C[C@@H](C)[C@H](CN(C)S(=O)(=O)c2c(C)noc2C)OCCCC[C@@H](C)O3)cc1`, the cytotoxicity call is “inactive”.

For `C[C@@H]1CN([C@H](C)CO)C(=O)c2cc(NC(=O)Nc3ccccc3)ccc2O[C@@H](C)CCCCO[C@H]1CN(C)Cc1ccc(C(F)(F)F)cc1`, the cytotoxicity call was “active”. The entry for `COc1cccc(C#Cc2cnc3c(c2)C(=O)N([C@H](C)CO)C[C@H](C)[C@H](CN(C)C(=O)C2CCOCC2)O3)c1` is “inactive”; for `C[C@@H]1CCCCO[C@H](CN(C)C(=O)Nc2ccc(C(F)(F)F)cc2)[C@H](C)CN([C@H](C)CO)C(=O)c2cc(NC(=O)Cc3ccccc3)ccc2O1` it is “inactive”. Take `C[C@H](CO)N1C[C@H](C)[C@H](CN(C)Cc2ccc(C(=O)Nc3ccccc3N)cc2)Oc2c(NC(=O)Nc3ccccc3)cccc2C1=O`: the cytotoxicity call is “inactive”. In the case of `C[C@@H]1CN([C@H](C)CO)C(=O)c2cccc(NC(=O)Nc3ccc4c(c3)OCO4)c2O[C@H]1CN(C)S(C)(=O)=O`, the cytotoxicity call was “inactive”. Take `C[C@@H]1CN([C@H](C)CO)C(=O)c2cccc(NC(=O)c3nc4ccccc4s3)c2O[C@@H]1CN(C)Cc1ccc(C(=O)Nc2ccccc2N)cc1`: the cytotoxicity call is “inactive”. The entry for `COCC(=O)N1C[C@]2(CCN(CC2)C(=O)CN2CCOCC2)c2c([nH]c3cc(ccc23)OC)[C@@H]1CO` is “inactive”; for `C[C@@H]1CCCCO[C@@H](CN(C)C(=O)Nc2ccc(F)cc2)[C@H](C)CN([C@H](C)CO)C(=O)c2cc(NC(=O)C3CCCCC3)ccc2O1` it is “inactive”.

For the compound `NC(=O)NCC#Cc1ccc2c(c1)[C@]1(C(=O)N2)[C@H](C(=O)N2CCCCCCC2)[C@H]2C(=O)O[C@H](c3ccccc3)[C@H](c3ccccc3)N2[C@@H]1c1ccccc1OCCO`, the cytotoxicity call is “inactive”. The entry for `C[C@H](CO)N1C[C@H](C)[C@H](CN(C)S(=O)(=O)c2ccc(Cl)cc2)OCCCC[C@H](C)Oc2ccc(NS(=O)(=O)c3ccc(F)cc3)cc2C1=O` is “active”; for `C[C@@H]1CN([C@H](C)CO)C(=O)c2cc(N(C)C)ccc2O[C@@H](C)CCCCO[C@@H]1CN(C)C(=O)Nc1ccc(C(F)(F)F)cc1` it is “inactive”. Consider `COc1ccc(NC(=O)N(C)C[C@H]2Oc3cc(C#CCN(C)C)ccc3S(=O)(=O)N([C@@H](C)CO)C[C@@H]2C)cc1`, for which the cytotoxicity call is “inactive”.

On to `Cc1ccc(S(=O)(=O)Nc2cccc3c2O[C@H](CN(C)S(=O)(=O)c2cccs2)[C@@H](C)CN([C@@H](C)CO)C3=O)cc1`, for which the cytotoxicity call was “inactive”. The entry for `Cc1ccc(NC(=O)N(C)C[C@@H]2OCCCC[C@H](C)Oc3ccc(NC(=O)C4CCCCC4)cc3C(=O)N([C@H](C)CO)C[C@@H]2C)cc1` is “inactive”; for `C[C@H]1CN([C@@H](C)CO)C(=O)c2cccc(NC(=O)Nc3cccc4ccccc34)c2O[C@@H]1CN(C)C(=O)Nc1ccccc1` it is “inactive”.

Consider `COc1ccc(NC(=O)Nc2ccc3c(c2)C(=O)N([C@@H](C)CO)C[C@H](C)[C@H](CN(C)Cc2ccc(Cl)c(Cl)c2)OCCCC[C@@H](C)O3)cc1`, for which the cytotoxicity call is “inactive”.

Regarding `C[C@@H]1CN([C@H](C)CO)C(=O)c2cc(C#Cc3ccccc3)cnc2O[C@@H]1CN(C)S(=O)(=O)c1ccccc1F`, the cytotoxicity call is “inactive”. Turning to `C[C@H]1CN([C@@H](C)CO)C(=O)Cc2cc(NC(=O)Nc3ccccc3)ccc2O[C@H]1CN(C)Cc1ccc(Oc2ccccc2)cc1`, the cytotoxicity call is “active”. The entry for `CCCNC(=O)N(C)C[C@@H]1Oc2cc(-c3ccccc3F)ccc2S(=O)(=O)N([C@@H](C)CO)C[C@@H]1C` is “inactive”; for `COc1ccc2c3c([nH]c2c1)[C@@H](CO)N(C[C@]13CCN(CC1)Cc1ccc(cc1)F)C(=O)Nc1ccc(cc1)F` it is “active”. The entry for `C[C@H](CO)N1C[C@H](C)[C@H](CN(C)C(=O)c2cnccn2)Oc2ncc(/C=C/c3ccccc3)cc2C1=O` is “inactive”; for `C[C@H]1CN([C@@H](C)CO)C(=O)Cc2cc(NC(=O)Nc3ccc(C(F)(F)F)cc3)ccc2O[C@@H]1CN(C)Cc1ccc(-c2ccccc2)cc1` it is “inactive”. The entry for `C[C@@H]1CCCCO[C@@H](CN(C)C(=O)Nc2ccc(F)cc2)[C@@H](C)CN([C@@H](C)CO)C(=O)c2cc(NC(=O)Nc3ccccc3)ccc2O1` is “inactive”; for `C[C@H]1CCCCO[C@H](CN(C)C(=O)Nc2ccc3c(c2)OCO3)[C@@H](C)CN([C@@H](C)CO)C(=O)c2cc(NS(=O)(=O)c3cccs3)ccc2O1` it is “inactive”. As to `C[C@@H]1CCCCO[C@H](CN(C)C(=O)Nc2ccccc2)[C@@H](C)CN([C@H](C)CO)C(=O)c2cc(NC(=O)Nc3cccc4ccccc34)ccc2O1`, the cytotoxicity call was “inactive”.

Regarding `C[C@H](CO)N1C[C@H](C)[C@@H](CN(C)S(C)(=O)=O)Oc2ccc(NS(=O)(=O)c3ccccc3)cc2C1=O`, the cytotoxicity call is “inactive”.

With `C[C@H]1CN([C@@H](C)CO)C(=O)c2cc(NC(=O)CCCN(C)C)ccc2O[C@@H]1CN(C)Cc1ccc2c(c1)OCO2`, the cytotoxicity call is “inactive”. The entry for `C[C@@H]1CN([C@H](C)CO)C(=O)c2cc(NS(=O)(=O)c3ccc(Cl)cc3)ccc2O[C@@H](C)CCCCO[C@@H]1CN(C)C(=O)Cc1ccccc1` is “active”; for `COc1cc(/C=C/C(=O)N2CCC=CC2=O)cc(OC)c1OCCOCCOCCOCCC(=O)OC(C)(C)C` it is “active”. The entry for `C[C@H]1CN([C@@H](C)CO)C(=O)c2cc(NC(=O)NC3CCCCC3)ccc2O[C@H]1CN(C)Cc1ccc(-c2ccccc2)cc1` is “inactive”; for `O=c1/c(=C\c2ccc(F)cc2)sc2n1CCN=2` it is “inactive”. The entry for `C[C@@H]1CN([C@H](C)CO)C(=O)c2cccc(NC(=O)Nc3ccc(F)cc3)c2O[C@@H]1CN(C)Cc1ccc(Oc2ccccc2)cc1` is “active”. `C[C@@H]1CN([C@@H](C)CO)C(=O)c2cc(NS(=O)(=O)c3ccc(Cl)cc3)ccc2O[C@H]1CN(C)Cc1ccc(-c2ccccc2)cc1`: the cytotoxicity call is “inactive”. The entry for `C[C@H](CO)N1C[C@H](C)[C@@H](CN(C)C(=O)Nc2ccccc2)OCCCC[C@H](C)Oc2ccc(NS(=O)(=O)c3ccc(F)cc3)cc2C1=O` is “inactive”. The entry for `C[C@H]1CN([C@@H](C)CO)C(=O)Cc2cc(NS(=O)(=O)c3ccccc3)ccc2O[C@H]1CN(C)S(=O)(=O)c1ccc(F)cc1` is “inactive”; for `CC(C)NC(=O)Nc1ccc2c(c1)C(=O)N(C)[C@@H]1CC[C@@H](CC(=O)NCc3ccc(F)cc3)O[C@@H]1CO2` it is “inactive”; for `C[C@@H]1CN([C@H](C)CO)C(=O)Cc2cc(NC(=O)Cc3cn(C)c4ccccc34)ccc2O[C@@H]1CN(C)C(=O)Nc1ccc(C(F)(F)F)cc1` it is “inactive”. As to `CC(C)NC(=O)Nc1ccc2c(c1)C(=O)N([C@H](C)CO)C[C@@H](C)[C@@H](CN(C)C(=O)Nc1ccc3c(c1)OCO3)O2`, the cytotoxicity call is “inactive”. For `C[C@@H]1CN([C@H](C)CO)C(=O)c2cc(NS(=O)(=O)c3cn(C)cn3)ccc2O[C@@H]1CN(C)S(C)(=O)=O`, the cytotoxicity call is “inactive”.

On to `C[C@@H]1CCCCO[C@H](CN(C)Cc2ccccc2)[C@H](C)CN([C@@H](C)CO)C(=O)c2cc(NC(=O)NC3CCCCC3)ccc2O1`, for which the cytotoxicity call was “active”. For the compound `CCOP(=O)(CC(=O)O[C@H]1[C@H](OC(=O)Nc2ccccc2-c2ccccc2)[C@H](OC(=O)Nc2ccccc2-c2ccccc2)[C@@H](OC)O[C@@H]1COC(=O)NCCCCCC(=O)NO)OCC`, the cytotoxicity call was “active”. Take `C[C@@H]1CN([C@H](C)CO)C(=O)c2cc(NC(=O)Nc3ccccc3)ccc2O[C@@H]1CN(C)C(=O)Nc1ccc(C(F)(F)F)cc1`: the cytotoxicity call was “inactive”. The entry for `C[C@H](CO)N1C[C@H](C)[C@@H](CN(C)Cc2ccncc2)OCCCC[C@H](C)Oc2ccc(NS(=O)(=O)c3ccc(Cl)cc3)cc2C1=O` is “inactive”; for `C[C@@H]1CN([C@@H](C)CO)C(=O)c2cc(NS(=O)(=O)c3ccc(F)cc3)ccc2O[C@@H]1CN(C)S(=O)(=O)c1ccccc1` it is “inactive”. The entry for `C[C@@H]1CN([C@@H](C)CO)C(=O)c2cc(NC(=O)Nc3ccccc3)ccc2O[C@@H](C)CCCCO[C@@H]1CN(C)CC1CCCCC1` is “active”; for `COc1ccc(CN(C)C[C@@H]2OCCCC[C@H](C)Oc3ccc(NS(=O)(=O)c4ccc(Cl)cc4)cc3C(=O)N([C@H](C)CO)C[C@@H]2C)cc1` it is “active”; for `C[N+](C)(C)[C@@H]1[C@H]2OC[C@H](O)[C@H]2O[C@@H]1O` it is “inactive”. In the case of `C[C@@H]1CCCCO[C@@H](CN(C)Cc2ccc(Cl)c(Cl)c2)[C@H](C)CN([C@@H](C)CO)C(=O)c2cc(NC(=O)NC3CCCCC3)ccc2O1`, the cytotoxicity call is “inactive”.

For `O=C(O[C@H]1[C@H](O)[C@@H](CO)O[C@H](c2c(O)cc(O)c(C(=O)c3ccc(O)cc3)c2O)[C@H]1OC(=O)c1cc(O)c(O)c(O)c1)c1cc(O)c(O)c(O)c1`, the cytotoxicity call is “active”. The entry for `Nc1cc2[nH]cnc2c(O)n1` is “inactive”; for `C[C@H](CO)N1C[C@H](C)[C@H](CN(C)C(=O)Nc2cccc3ccccc23)Oc2ncc(C#Cc3cccc(F)c3)cc2C1=O` it is “inactive”; for `C[C@H]1CN([C@@H](C)CO)C(=O)c2cc(NS(=O)(=O)c3ccc(Cl)cc3)ccc2O[C@H]1CN(C)Cc1ccc(-c2ccccc2)cc1` it is “inactive”. `COc1cccc(NC(=O)N(C)C[C@H]2Oc3ncc(Br)cc3C(=O)N([C@H](C)CO)C[C@H]2C)c1`: the cytotoxicity call is “inactive”.

Turning to `C[C@@H]1CCCCO[C@@H](CN(C)S(=O)(=O)c2cn(C)cn2)[C@H](C)CN([C@H](C)CO)C(=O)c2cc(N(C)C)ccc2O1`, the cytotoxicity call is “inactive”. The entry for `c1ccc2c(c1)Cc1cccnc1-2` is “inactive”. Take `C[C@H](CO)N1C[C@H](C)[C@H](CN(C)Cc2ccccc2)Oc2ccc(NC(=O)CCCN(C)C)cc2C1=O`: the cytotoxicity call was “inactive”. As for `COc1ccc(CN(C)C[C@@H]2Oc3ccc(NC(=O)Cn4cnnn4)cc3CC(=O)N([C@H](C)CO)C[C@H]2C)cc1`, the cytotoxicity call is “inactive”. The entry for `COc1ccc(S(=O)(=O)N(C)C[C@H]2Oc3c(cccc3N(C)C)C(=O)N([C@@H](C)CO)C[C@@H]2C)cc1` is “inactive”.

Values taken from the antibiotic and cytotoxicity screens of Wong et al. (2023).
